# The whole screen tested about 86,000 compounds, of which about 1,100 (1.3%) were called active. Only a selection was taken, and actives are over-represented in it overall. A number with no mark means an inactive call.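 Rule for the calls: active = compounds whose percent inhibition of the receptor-coactivator binding signal exceeds about 50% in the single-dose screen (limit read from the data); inactive = the rest.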
# Biological target: Estrogen receptor beta (Homo sapiens) (UniProt Q92731)
# Assay: inhibitors of ERβ-SRC1 coactivator interaction, primary screen, biochemical, TR-FRET, ERβ LBD, SRC-1 peptide (AID 633);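 note: 0% = receptor plus peptide wells without compound and 100% = peptide-only wells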
# Details: TR-FRET ER-beta LBD / SRC1-Cy5 peptide binding; at 25.6 µM; active compounds read high; receptor agonist-loaded with 1 µM estradiol
# Sequence of Estrogen receptor beta (Homo sapiens) (Q92731 whole entry, looked up, the tested form may be a part): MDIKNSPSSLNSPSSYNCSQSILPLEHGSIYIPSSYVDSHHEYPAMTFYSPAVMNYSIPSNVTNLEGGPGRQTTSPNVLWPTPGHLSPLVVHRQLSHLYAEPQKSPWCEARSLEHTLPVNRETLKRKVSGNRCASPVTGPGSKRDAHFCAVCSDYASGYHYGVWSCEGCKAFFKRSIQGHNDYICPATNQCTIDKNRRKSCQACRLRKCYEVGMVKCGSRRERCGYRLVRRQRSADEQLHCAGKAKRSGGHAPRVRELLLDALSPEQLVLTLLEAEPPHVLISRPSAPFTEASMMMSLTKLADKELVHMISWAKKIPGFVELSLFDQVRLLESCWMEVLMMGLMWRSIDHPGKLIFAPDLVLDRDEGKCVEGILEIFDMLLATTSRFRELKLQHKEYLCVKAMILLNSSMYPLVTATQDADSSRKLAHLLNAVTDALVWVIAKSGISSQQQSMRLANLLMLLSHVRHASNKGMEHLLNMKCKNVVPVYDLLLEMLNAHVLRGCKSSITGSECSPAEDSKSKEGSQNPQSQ
row,Structure (SMILES),inhibition
1,CCCc1ccc(-c2csc(NC(=O)Cc3cccs3)n2)cc1,11.4%
2,COc1ccc(NC(=O)CSc2nc(NS(=O)(=O)c3ccc(C)cc3)cc(=O)[nH]2)cc1,-6.84%
3,O=C(Nc1ccc(-c2nnc(-c3ccccc3)o2)cc1)c1ccc(Br)o1,30%
4,Cc1cc2c(c(=O)n1Cc1ccco1)C(c1ccccc1)C(C#N)=C(N)O2 (stereo not given),-16.4%
5,COC(=O)c1cnn2c(C(F)(F)F)cc(-c3ccco3)nc12,58.5% (active)
6,COc1cccc2cc(C(=O)N3CCN(C(=O)c4ccccc4)CC3)c(=O)oc12,-4.03%
7,CCOc1cc(NC(=O)c2ccco2)c(OCC)cc1NC(=O)COc1ccccc1,48.5%
8,CCCCOC(=O)Cn1c(=O)n(CC(=O)OCCCC)c2cc(C)ccc21,-3.48%
9,COc1cc(S(=O)(=O)N(Cc2cccs2)C2CC2)ccc1-n1cnnn1,-25.2%
10,c1ccc2[nH]c(NCCN3CCOCC3)nc2c1,-3.02%
11,COc1cc(OC)c(C(=O)NC2CCCCCC2)cc1OC,-3.66%
12,COC(=O)C1=C(C(=O)c2ccc(C)cc2)C(c2ccccc2)n2nnnc2N1 (stereo not given),-1.03%
13,C=CCn1c(CC(=O)Nc2cccc(OC)c2)nnc1SCC(=O)NC1CCCCC1,-1.41%
14,COc1ccc(Cl)cc1C(=O)Nc1ccc(N(C)C(C)=O)cc1,3.01%
15,COC(=O)CSc1nc2c(c(C3CC=CCC3)c1C#N)CCC2 (stereo not given),-2.54%
16,COc1cc(OC)c(C(=O)Nc2ccc(N(C)C)cc2)cc1OC,97.4% [fluorescence artefact?] (active)
17,CCOc1ccc(Nc2oc(Cc3ccccc3)nc2C#N)cc1,-1.53%
18,CCN1CCc2c(C#N)c(NCc3ccccc3)nc(NCCO)c2C1,-0.53%
19,c1ccc(Nc2nc(N3CCOCC3)c3ccccc3n2)cc1,-6.49%
20,CN(C)[C@@H]1C(=O)C(C(N)=O)=C(O)[C@@]2(O)C(=O)C3=C(O)c4c(O)ccc(Cl)c4[C@@H](O)[C@H]3C[C@@H]12,91.5% [fluorescence artefact?] (active)
21,O=C(NCc1ccccn1)c1cc2ccccc2oc1=O,-2.55%
22,COc1ccc(CCNS(=O)(=O)c2ccc(Cl)s2)cc1OC,-8.93%
23,COc1ccc(CC(NC(C)=O)C(=O)N2CCN(C(=O)Nc3cccc(Cl)c3)CC2)cc1OC (stereo not given),-8.98%

row,Structure (SMILES),inhibition
1,COc1cccc(-c2nn(C)c3sc(C(=O)N4CCN(c5ccccc5)CC4)cc23)c1,10.8%
2,COc1ccc2[nH]cc(/C=C(/C#N)S(=O)(=O)c3ccccc3)c2c1,54.7% [fluorescence artefact?] (active)
3,O=C(Cn1nnc(-c2ccc3c(c2)OCO3)n1)NCc1ccco1,50.1% (active)
4,COc1ccccc1/C=C/C1=NC(=C\N(C)C)/C(=O)O1,1.45%
5,COC(=O)c1cc(NC(=O)C2C3C=CC(C3)C2C(=O)O)cc(C(=O)OC)c1 (stereo not given),-3.6%
6,CCOC(=O)Cc1csc(NC(=O)CSc2nc(C)cc(=O)[nH]2)n1,1.35%
7,CCOc1ccc(C(O)Cc2nc3ccccc3n2C)cc1 (stereo not given),-4.37%
8,CCCCNC(=O)C1(c2ccc(OC)cc2)CCOCC1,39.7%
9,COc1ccc(Nc2oc(-c3ccccc3Cl)nc2C#N)cc1,76.6% [fluorescence artefact?] (active)
10,O=C1CSC2=NCN(c3ccccc3)CN12,-6.24%
11,Cc1c(Br)cc(C(=O)N2CCCCCC2)c(C)c1C,-18.4%
12,Cc1ccc(CNC(=O)CN2CCN(Cc3ccc(Cl)cc3)C2=O)cc1,52.1% [fluorescence artefact?] (active)
13,Cc1nc2sc(C(c3ccco3)N3CCOCC3)c(O)n2n1 (stereo not given),-29.9%
14,O=C1C2C3C=CC(C4CC34)C2C(=O)N1/N=C/c1ccc(-c2ccccc2[N+](=O)[O-])o1 (stereo not given),2.95%
15,CCOC(=O)c1sc(NC(=O)c2ccncc2)nc1C,-4.81%
16,COC(=O)c1ccc(CSc2ccc3nnc(-c4ccccc4)n3n2)o1,-3.95%
17,COC(=O)c1[nH]c2cccc(C)c2c1NC(=O)CN1CCCc2ccccc21,34.3%
18,CC(c1ccco1)N(C(=O)Nc1ccccc1)C1CCCCC1 (stereo not given),0.39%
19,C=CCNC(=O)CSc1nc2sc(C)c(C)c2c(=O)[nH]1,6.38%
20,CCCCCCNC(=O)CSc1nccn1Cc1ccccc1,-2.58%
21,CCOc1cccc(NC(=O)Cn2nc(-c3ccc4c(c3)OCCO4)ccc2=O)c1,0.68%
22,Cc1[nH]n(-c2cccc(Cl)c2)c(=O)c1/C=N/n1c(C)nc2ccccc2c1=O,-3.58%

# — PubChem BioAssay AID633 (Emory University Molecular Libraries Screening Center, 2007)
